The list is a sample of the results.
aSyn 5UTR act – Activators via SNCA 5'UTR binding, MLPCN; activity score, % (tested at 7.5 µM), hits read low; 7.1% of 300,000 active; AID 1814, 2009; alpha-synuclein 5'UTR reporter, activators screen; in the data active = activity score below about -60%
Large screens that a line does not name were inactive.

C/C(=N\NC(=O)C(C)Oc1ccc([N+](=O)[O-])cc1)c1ccccn1 (stereo not given)	none
COc1ccccc1N1CCN(C(=O)CSc2ncccc2-c2nc3ccccc3[nH]2)CC1	aSyn 5UTR act -68.2
Cc1nn2c3c(cnc2c1-c1ccccc1)C(=O)CCC3	aSyn 5UTR act -90
O=C(CCc1ccccc1)c1ccc2c(c1)OCCCO2	aSyn 5UTR act -190
O=C1CCC(O)CCN1CCSc1ccccc1 (stereo not given)	aSyn 5UTR act -93
O=C(NCCCc1ccccc1)c1ccccc1O	aSyn 5UTR act -139.9
COc1cnc(-c2ccccn2)nc1N(C)C	none
CC(C)c1ccc(/C=C(\c2nc3ccccc3[nH]2)S(=O)(=O)c2ccccc2)cc1	aSyn 5UTR act -80.9
O=C(/C=C/c1cccc([N+](=O)[O-])c1)c1ccc([N+](=O)[O-])o1	none
O=C1c2ccccc2C(=O)N1CCOc1ccccc1Cl	aSyn 5UTR act -105
COc1ccc(C(=O)CC(=O)c2ccc(F)cc2)cc1	aSyn 5UTR act -165.4
Cc1ccc(Nc2nc3ccccc3s2)cc1	aSyn 5UTR act -171
CCOC(=O)c1c(C)n(-c2ccc(C)cc2)c2ccc(OCC(O)CNCC3CCCO3)cc12 (stereo not given)	none
N/C(=N\OC(=O)c1cccc(C(F)(F)F)c1)c1cnccn1	aSyn 5UTR act -81.2
O=C(Nc1cc(S(=O)(=O)N2CCCCC2)ccc1Cl)c1ccccc1NS(=O)(=O)c1ccc(F)cc1	none
O=C(Nc1ccc(-c2cnco2)cc1)c1ccccc1	aSyn 5UTR act -172
O=C(NC1CCC(O)CC1)c1ccc(-c2ccc(Cl)cc2)o1 (stereo not given)	aSyn 5UTR act -112
Cc1nc2cc(NC(=O)c3ccc(S(=O)(=O)N(C)c4ccccc4)cc3)ccc2o1	aSyn 5UTR act -132
O=C(CSc1nnc2sc3ccccc3n12)c1ccco1	aSyn 5UTR act -117.6
O=[N+]([O-])c1ccc(COc2ccccc2/C=N/O)cc1	aSyn 5UTR act -132
CCOc1ccc(NC2=C(Cl)C(=O)N(C3CCCCC3)C2=O)cc1	aSyn 5UTR act -102
COc1ccc(/C=N/N=C(\N)c2nonc2N)cc1	aSyn 5UTR act -111
COc1ccc(C(=O)N/N=C/c2ccc(SC)cc2)cc1	aSyn 5UTR act -65
S=c1nc(NCCc2ccccc2Cl)c2ccccc2[nH]1	aSyn 5UTR act -114.4
Cc1ccc(Oc2cc(C)nc(-c3ccccc3O)n2)cc1	aSyn 5UTR act -69.4
O=C(NCCCc1ccccc1)c1ccc(Br)o1	aSyn 5UTR act -62.2
O=C(NCc1cccs1)C(=O)c1c[nH]c2ccccc12	aSyn 5UTR act -123
C=CCC(CC(O)COCCC)C(=O)NNC(=S)Nc1ccccc1 (stereo not given)	aSyn 5UTR act -113
CCN1CCN(Cc2ccc(NC(=O)c3ccc(C)c(NC(=O)c4c[nH]c5cc(C(F)(F)F)ccc5c4=O)c3)cc2C(F)(F)F)CC1	none
COc1ccc(-c2nnc(SCC(=O)Nc3cccc(Cl)c3)o2)cc1	aSyn 5UTR act -179
CC1=CC(=C2C(=O)c3ccccc3C2=O)C=C(C)N1C	aSyn 5UTR act -132
CCOC(=O)c1ccc2[nH]c3c(c2c1)CCCC3	aSyn 5UTR act -124
CCN(c1ccccc1)S(=O)(=O)c1ccc(C(=O)Nc2nnc(C3CC3)o2)cc1	none
CC(C)(C)c1cc(NCCCn2ccnc2)n2ncc(-c3ccc(Cl)cc3)c2n1	aSyn 5UTR act -109
C/C(=N\Nc1cc(Cl)nc(C)n1)c1ccccc1	aSyn 5UTR act -142
COc1ccc(/C=N/NC2=NCCCCC2)cc1	aSyn 5UTR act -86
CC(C)CCNC(=O)C(=O)Nc1ccc2c(c1)N(S(=O)(=O)c1cccs1)CCC2	aSyn 5UTR act -73
Cc1nn(-c2ccccc2)c(/N=C/c2ccc(O)cc2)c1-c1ccccc1	aSyn 5UTR act -133.6
CCOC(=O)N1CCN(C(=O)c2cc(COc3ccc(OC)cc3Cl)on2)CC1	aSyn 5UTR act -62
CC(=O)c1c(C)[nH]c(C(=O)Nc2cccc(S(=O)(=O)N(C)C)c2)c1C	aSyn 5UTR act -153.4
Cc1nc(Nc2ccccc2)sc1C(=O)Nc1ccccc1	aSyn 5UTR act -102
O=c1c2ccccc2nc2ccc(NCc3ccco3)nn12	aSyn 5UTR act -144
COc1ccc(/C(N)=N/OC(=O)CCc2ccccc2)cc1	aSyn 5UTR act -100.2
CCOC(=O)c1cc2c(nc1N)CC(C)(CC)OC2 (stereo not given)	aSyn 5UTR act -100.7
Cc1ccc2nc(-c3ccc(NS(=O)(=O)c4c(C)n(C)c(=O)n(C)c4=O)cc3)sc2c1	aSyn 5UTR act -94
c1ccn(-c2ccc(-c3ccn[nH]3)cc2)c1	aSyn 5UTR act -164.2
CN(C(=O)c1cccnc1)c1nnc(-c2ccccn2)s1	aSyn 5UTR act -98
Cn1cc(NC(=O)OCc2ccc(Cl)cc2)c(C(F)(F)F)n1	aSyn 5UTR act -108.9
CC(C)c1ccc(CNc2c([N+](=O)[O-])c(=O)oc3ccccc23)cc1	aSyn 5UTR act -70.8
Cc1nn2c(-c3ccccc3)ccnc2c1-c1ccccc1	aSyn 5UTR act -139
O=C(NC1CC1)c1c(O)c2ccccc2[nH]c1=O	aSyn 5UTR act -68
CC(=O)Nc1cccc(NC(=O)c2cc3ccccc3o2)c1	aSyn 5UTR act -92
O=[N+]([O-])c1ccc(NCc2ccc(Cl)cc2)nc1	aSyn 5UTR act -104.9
COc1ccccc1Nc1nc2c(s1)CCC2	aSyn 5UTR act -68
Cc1ccc(NC(=O)c2cc3ccccc3oc2=N)cc1	none
CCOC(=O)c1sc2nc3c(cc2c1N)C(=O)CC(C)(C)C3	aSyn 5UTR act -126
O=c1[nH]c(-c2ccc(O)cc2)nc2scc(-c3cccs3)c12	aSyn 5UTR act -138
Brc1ccc(C2=Nc3cccc4cccc(c34)N2)o1	aSyn 5UTR act -74
CCOc1ccc(Nc2ccc([N+](=O)[O-])c3nonc23)cc1	aSyn 5UTR act -122.6
O=C(N/N=C/c1cn(Cc2ccccc2)c2ccccc12)c1cc(O)cc(O)c1	none
COc1ccccc1NC(=S)NCc1ccccn1	aSyn 5UTR act -80
CN(C)c1ccc(/C=C/c2nc3ccccc3s2)cc1	none
COC(=O)c1cc(-c2ccc(OC)cc2)n[nH]1	aSyn 5UTR act -103.2
N=c1ccn2c(n1)OC1C(O)C(CO)OC12 (stereo not given)	none
O=C(/C=C/Nc1ccc(F)cc1)c1ccco1	aSyn 5UTR act -143.6
CCCOc1ccc(-c2c(=O)n(O)c3ccccc3[n+]2[O-])cc1	aSyn 5UTR act -176.4
COc1ccc(C(=O)NC(=S)Nc2nc(C)cc(C)n2)cc1Br	aSyn 5UTR act -77.4
Cc1cccc(C)c1N=C1SC(CC(=O)Nc2c(C)cccc2C)C(=O)N1CCc1ccccn1 (stereo not given)	none
Cc1cccc(C)c1NC(=O)COC(=O)c1cccc2c1C(=O)c1ccccc1C2=O	none
O=C(N/N=C/c1c(O)ccc2ccccc12)c1ccc(Br)o1	none
CC(=O)N(C)c1nnc(-c2ccccn2)s1	aSyn 5UTR act -71
CC(/C=C1\SC(=O)N(CCCC(=O)O)C1=O)=C\c1ccccc1	none
Cc1cc(/C=N\NC(=O)c2cccs2)c(C)n1-c1ccc2ncccc2c1	aSyn 5UTR act -145
Nc1nc(Nc2ccccc2F)sc1C(=O)c1ccccc1	aSyn 5UTR act -188
O=C(Nc1ccccn1)C1COc2ccccc2O1 (stereo not given)	aSyn 5UTR act -176.8
COc1cccc(C(=O)Nc2ccc(C(=O)c3ccccc3)cc2)c1	aSyn 5UTR act -94
N#C/C(=C\c1ccc([N+](=O)[O-])cc1)c1ccccn1	aSyn 5UTR act -121
COc1ccc(NC(=O)c2nc3nccc(C)n3n2)cn1	aSyn 5UTR act -72
Cn1nnnc1SCC(=O)Nc1nc2c(s1)CCCC2	aSyn 5UTR act -102
Cn1c(=NC(=O)CS(=O)(=O)c2ccccc2)sc2ccccc21	aSyn 5UTR act -76

Compound activity deposited in PubChem BioAssay by Broad Institute.
